Records with an inconclusive call do not appear. Active and inactive are the calls of the source. Rule for the calls, unless noted: active = hit-call score of the fitted dose curve at least 0.9, where 1 is the maximum; inactive = score below 0.9.
Experiments:
[1] = biological target: Glucocorticoid receptor (Homo sapiens) (UniProt P04150); test: ATG_GR_TRANS: Attagene TRANS-FACTORIAL HepG2 Assay for human Glucocorticoid Receptor (GR) (AID 2282978; active = hit-call score of the fitted dose curve at least 0.9, where 1 is the maximum;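 note: activators score as hits since higher reporter transcript over DMSO is fitted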); conditions: HepG2 Attagene TRANS GR reporter, mRNA transcription
How it was run: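 HepG2 cells transiently transfected with GAL4-UAS reporter units and exogenous GR-Gal4 chimera, dosed 24 h. Reporter mRNA by RT-PCR, FAM labeling, HpaI digest and capillary electrophoresis; gain-of-signal fit versus DMSO.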

[2] = ATG_M_06_TRANS: Attagene TRANS-FACTORIAL HepG2 Assay for M06 Transcription Factor (Internal Marker) (AID 2282983; active = hit-call score of the fitted dose curve at least 0.9, where 1 is the maximum); conditions: HepG2 Attagene TRANS M06 internal marker reporter
How it was run: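 Multi-reporter-transfected HepG2, 24 h treatment; reporter transcripts quantified via RT-PCR, primer-extension labelling and CE. DMSO-normalized gain-of-signal fit.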

[3] = ATG_M_32_TRANS: Attagene TRANS-FACTORIAL HepG2 Assay for M32 Transcription Factor (Internal Marker) (AID 2282984; active = hit-call score of the fitted dose curve at least 0.9, where 1 is the maximum;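 note: transcript level of a background control reporter unit measured by RT-PCR and capillary electrophoresis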); conditions: HepG2 Attagene TRANS M32 internal marker reporter
How it was run: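 Internal-marker readout from a multiplexed transcription reporter panel. HepG2 cells were transfected with GAL4-UAS reporter units, treated 24 hours, and reporter transcript levels determined by fluorescence after RT-PCR and capillary separation.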

[4] = biological target: Nuclear receptor subfamily 4 group A member 2 (Homo sapiens) (UniProt P43354); test: ATG_NURR1_TRANS: Attagene TRANS-FACTORIAL HepG2 Assay for human Nuclear Receptor Related Protein 1 (NURR1) (AID 2282985; active = hit-call score of the fitted dose curve at least 0.9, where 1 is the maximum); conditions: HepG2 Attagene TRANS reporter, mRNA readout
How it was run: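 Endpoint: reporter mRNA increase relative to DMSO. HepG2 cells transfected with reporter units, treated 24 h; RNA processed by RT-PCR, labelling, HpaI digestion and capillary electrophoresis.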

[5] = biological target: Transcriptional activator Myb (Homo sapiens) (UniProt P10242); test: ATG_Myb_CIS: Attagene CIS-FACTORIAL HepG2 Assay for human Myeloblastosis (Myb) Proto-Oncogene Transcription Factor (AID 2282986); conditions: HepG2 Attagene CIS-FACTORIAL Myb reporter transcription; actives raise or lower the signal
How it was run: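 Transiently transfected HepG2 cells carrying a multiplexed cis-promoter reporter set report endogenous Myb activity after 24 h compound exposure. Reporter mRNA is read by RT-PCR with capillary electrophoresis of fluorescent products, fitted bidirectionally against DMSO.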

[6] = biological target: Nuclear respiratory factor 1 (Homo sapiens) (UniProt Q16656); test: ATG_NRF1_CIS: Attagene CIS-FACTORIAL HepG2 Assay for human Nuclear Respiratory Factor 1 (NRF1) Orphan Gene (AID 2282987); conditions: HepG2 NRF1 cis-element reporter, Attagene multiplex; actives raise or lower the signal
How it was run: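 HepG2 cells transiently transfected with multiple cis-regulated reporter units, exposed 24 h. Reporter mRNAs measured by RT-PCR, fluorescent labelling, HpaI digestion and capillary electrophoresis; bidirectional fitting against DMSO.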

[7] = ATG_NFI_CIS: Attagene CIS-FACTORIAL HepG2 Assay for human Nuclear Factor I (NFI) (AID 2282989); conditions: HepG2 cis-regulatory reporter, NFI response element transcription; actives raise or lower the signal
How it was run: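 Reporter transcription driven by endogenous transcription factors in HepG2 cells; 24 h treatment. Quantitation by labelled RT-PCR fragments on capillary electrophoresis, gain- or loss-of-signal relative to DMSO.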

[8] = biological target: Myc proto-oncogene protein (Homo sapiens) (UniProt P01106); test: ATG_Myc_CIS: Attagene CIS-FACTORIAL HepG2 Assay for human Myelocytomatosis (Myc) Proto-Oncogene Transcription Factor (AID 2282990); conditions: HepG2, Attagene cis-reporter transcription factor activity; actives raise or lower the signal
How it was run: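 Transiently transfected HepG2 cells bearing cis-promoter reporter units for endogenous transcription factors; 24 h exposure. Reporter mRNA measured by RT-PCR, 6-FAM primer extension, HpaI cut and capillary electrophoresis; bidirectional fit relative to DMSO.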

[9] = ATG_NRF2_ARE_CIS: Attagene CIS-FACTORIAL HepG2 Assay for human Nuclear Factor Erythroid 2 Related Factor 2 (NFR2) response to Antioxidant Response Elements (ARE) (AID 2282992); conditions: HepG2 Attagene ARE/NRF2 reporter, transcription factor activity; actives raise or lower the signal;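 for AC50: reporter mRNA level measured by RT-PCR and capillary electrophoresis fluorescence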
How it was run: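 Readout: reporter mRNA quantified by RT-PCR plus FAM-labelled primer extension, HpaI digestion and capillary electrophoresis, 24 h after dosing transfected HepG2 cells. Gain or loss of signal is fitted bidirectionally against DMSO baseline.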

[10] = ATG_Oct_MLP_CIS: Attagene CIS-FACTORIAL HepG2 Assay for human Octamer-Binding Transcription Factor (Oct) (AID 2282993); conditions: HepG2 Attagene cis-factorial Oct reporter, mRNA; actives raise or lower the signal
How it was run: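 Transfected HepG2 cells, 24 h treatment. Reporter mRNA quantified by RT-PCR–capillary electrophoresis; bidirectional fitting against DMSO.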

[11] = biological target: Cellular tumor antigen p53 (Homo sapiens) (UniProt P04637); test: ATG_p53_CIS: Attagene CIS-FACTORIAL HepG2 Assay for human p53 Transcription Factor (AID 2282994); conditions: HepG2 p53 cis-element reporter, Attagene mRNA; actives raise or lower the signal
How it was run: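 Read-out: reporter mRNA by RT-PCR plus capillary electrophoresis with fluorescence detection. Human HepG2 liver cells carried transfected multi-reporter cis-element constructs, dosed 24 h. Gain or loss of signal fitted bidirectionally against DMSO control.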

[12] = biological target: Bile acid receptor (Homo sapiens) (UniProt Q96RI1); test: ATG_FXR_TRANS: Attagene TRANS-FACTORIAL HepG2 Assay for Farnesoid X Receptor (FXR) (AID 2282979; active = hit-call score of the fitted dose curve at least 0.9, where 1 is the maximum;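 note: hits raise reporter mRNA above DMSO so AC50 marks FXR activation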); conditions: HepG2 Attagene TRANS FXR-GAL4 reporter transcription
How it was run: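 After 24 h chemical treatment of transfected HepG2 cells, GAL4-UAS reporter transcripts driven by an exogenous FXR-GAL4 fusion were measured by RT-PCR and capillary electrophoresis. Increases over DMSO were fitted.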

[13] = biological target: Oxysterols receptor LXR-alpha (Homo sapiens) (UniProt Q13133); test: ATG_LXRa_TRANS: Attagene TRANS-FACTORIAL HepG2 Assay for human Liver X Receptor alpha (LXRa) (AID 2282980; active = hit-call score of the fitted dose curve at least 0.9, where 1 is the maximum); conditions: HepG2 Attagene TRANS reporter, LXRa transactivation
How it was run: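 In this multiplexed TRANS system, compounds act on HepG2 cells carrying GAL4-UAS reporter units and a receptor-GAL4 fusion for 24 h. Induced reporter RNA is amplified, fluorescently labelled and sized by capillary electrophoresis, with DMSO as baseline.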

[14] = biological target: Oxysterols receptor LXR-beta (Homo sapiens) (UniProt P55055); test: ATG_LXRb_TRANS: Attagene TRANS-FACTORIAL HepG2 Assay for human Liver X Receptor beta (LXRb) (AID 2282981; active = hit-call score of the fitted dose curve at least 0.9, where 1 is the maximum); conditions: HepG2 Attagene TRANS GAL4-LXRb reporter, mRNA
How it was run: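 Multiplexed reporter assay, HepG2, 24 h dosing. Fluorescence of labelled RT-PCR products after capillary electrophoresis gives transcript level; positive fitting direction relative to DMSO.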

[15] = ATG_NF_kB_CIS: Attagene CIS-FACTORIAL HepG2 Assay for human Nuclear Factor Kappa B (NF-kB) (AID 2282991); conditions: HepG2 Attagene cis-factorial NF-kB reporter mRNA; actives raise or lower the signal
How it was run: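 HepG2 cells transfected with cis-promoter-driven reporter units, so endogenous transcription factor activity is measured. Reporter mRNA quantified 24 h after dosing by RT-PCR and capillary electrophoresis, with bidirectional fitting against DMSO.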

[16] = BSK_3C_uPAR: BioMAP Diversity Plus: 3C Assay for Urokinase-type plasminogen activator receptor (uPAR) Biomarker Activity (AID 2282998); conditions: BioMAP 3C HUVEC, uPAR biomarker ELISA; actives raise or lower the signal
How it was run: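 Readout: ELISA for surface uPAR. System: human umbilical vein endothelial primary cells, 24 h after chemical exposure. Analysis: bidirectional fit, DMSO baseline.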

[17] = BSK_3C_VCAM1: BioMAP Diversity Plus: 3C Assay for Vascular cell adhesion molecule 1 (VCAM1) Biomarker Activity (AID 2282999); conditions: BioMAP 3C HUVEC, VCAM1 ELISA, cytokine-stimulated; actives raise or lower the signal
How it was run: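 HUVEC primary cells, 24 h compound exposure; VCAM-1 by ELISA; gain/loss of signal fitted bidirectionally vs DMSO baseline.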

[18] = BSK_4H_Eotaxin3: BioMAP Diversity Plus: 4H Assay for Eotaxin 3 Biomarker Activity (AID 2283000); conditions: primary human endothelial cells (HUVEC); actives raise or lower the signal
How it was run: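 ELISA quantitation of CCL26 (Eotaxin-3) protein from chemically dosed human vascular endothelial cells at 24 h; increases and decreases both scored relative to DMSO-treated baseline.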

[19] = biological target: Hepatocyte nuclear factor 4-alpha (Homo sapiens) (UniProt P41235); test: ATG_HNF4a_TRANS: Attagene TRANS-FACTORIAL HepG2 Assay for human Hepatocyte Nuclear Factor 4 alpha (HNF4a) (AID 2282982; active = hit-call score of the fitted dose curve at least 0.9, where 1 is the maximum); conditions: HepG2 HNF4a transactivation reporter, mRNA readout
How it was run: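 Endpoint reflects transcriptional activation of a GAL4-UAS reporter by an HNF4a-GAL4 chimera in transfected HepG2 cells, 24 h post-dosing. Fluorescence from RT-PCR products separated by capillary electrophoresis; DMSO baseline.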

Measured: AC50

Glucocorticoid receptor (Homo sapiens), sequence (P04150 whole entry, looked up, the tested form may be a part): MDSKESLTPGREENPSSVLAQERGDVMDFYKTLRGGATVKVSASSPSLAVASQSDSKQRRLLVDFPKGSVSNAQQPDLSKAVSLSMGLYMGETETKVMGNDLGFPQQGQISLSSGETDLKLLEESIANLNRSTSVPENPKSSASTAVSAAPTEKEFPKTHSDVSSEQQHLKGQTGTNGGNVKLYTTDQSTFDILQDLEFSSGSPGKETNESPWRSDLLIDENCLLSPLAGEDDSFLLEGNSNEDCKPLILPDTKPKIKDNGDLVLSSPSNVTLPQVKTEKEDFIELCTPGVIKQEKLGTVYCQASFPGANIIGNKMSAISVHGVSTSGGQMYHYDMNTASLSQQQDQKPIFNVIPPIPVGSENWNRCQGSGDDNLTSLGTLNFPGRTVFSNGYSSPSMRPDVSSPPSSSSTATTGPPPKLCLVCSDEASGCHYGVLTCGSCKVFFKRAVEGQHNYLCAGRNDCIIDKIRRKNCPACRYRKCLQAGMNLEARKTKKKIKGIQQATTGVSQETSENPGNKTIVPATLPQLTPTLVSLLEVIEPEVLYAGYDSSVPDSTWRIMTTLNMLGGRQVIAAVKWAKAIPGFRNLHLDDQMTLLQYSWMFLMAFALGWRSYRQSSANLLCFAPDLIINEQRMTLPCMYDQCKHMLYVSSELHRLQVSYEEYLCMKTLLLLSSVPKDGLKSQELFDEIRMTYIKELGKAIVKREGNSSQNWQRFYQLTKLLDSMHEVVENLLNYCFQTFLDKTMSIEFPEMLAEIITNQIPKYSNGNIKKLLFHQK
Cellular tumor antigen p53 (Homo sapiens), sequence (P04637 whole entry, looked up): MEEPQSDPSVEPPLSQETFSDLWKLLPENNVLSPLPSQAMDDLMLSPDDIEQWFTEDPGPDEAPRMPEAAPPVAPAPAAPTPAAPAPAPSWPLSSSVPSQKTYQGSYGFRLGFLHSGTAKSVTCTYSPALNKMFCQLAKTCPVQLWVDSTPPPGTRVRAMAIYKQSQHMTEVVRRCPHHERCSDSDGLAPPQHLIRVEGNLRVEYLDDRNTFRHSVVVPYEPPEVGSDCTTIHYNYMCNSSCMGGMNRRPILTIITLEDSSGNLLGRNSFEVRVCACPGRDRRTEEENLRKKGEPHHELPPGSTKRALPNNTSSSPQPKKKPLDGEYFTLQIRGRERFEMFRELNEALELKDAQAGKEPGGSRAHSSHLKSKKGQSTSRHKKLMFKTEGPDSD
Bile acid receptor (Homo sapiens), sequence (Q96RI1 whole entry, looked up, the tested form may be a part): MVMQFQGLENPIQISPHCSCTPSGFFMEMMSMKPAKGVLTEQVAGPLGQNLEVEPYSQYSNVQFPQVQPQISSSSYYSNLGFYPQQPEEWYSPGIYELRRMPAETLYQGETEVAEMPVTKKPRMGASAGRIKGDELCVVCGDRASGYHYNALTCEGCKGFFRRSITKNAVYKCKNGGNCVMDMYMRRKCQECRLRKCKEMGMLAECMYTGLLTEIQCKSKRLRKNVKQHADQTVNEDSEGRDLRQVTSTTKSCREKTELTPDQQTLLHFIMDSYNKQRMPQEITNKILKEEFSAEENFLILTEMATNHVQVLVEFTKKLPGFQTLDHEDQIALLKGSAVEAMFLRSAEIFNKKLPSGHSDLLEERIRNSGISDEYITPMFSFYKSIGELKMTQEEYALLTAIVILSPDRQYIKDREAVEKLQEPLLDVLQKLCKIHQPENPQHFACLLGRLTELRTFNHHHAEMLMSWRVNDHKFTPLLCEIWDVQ
Oxysterols receptor LXR-alpha (Homo sapiens), sequence (Q13133 whole entry, looked up, the tested form may be a part): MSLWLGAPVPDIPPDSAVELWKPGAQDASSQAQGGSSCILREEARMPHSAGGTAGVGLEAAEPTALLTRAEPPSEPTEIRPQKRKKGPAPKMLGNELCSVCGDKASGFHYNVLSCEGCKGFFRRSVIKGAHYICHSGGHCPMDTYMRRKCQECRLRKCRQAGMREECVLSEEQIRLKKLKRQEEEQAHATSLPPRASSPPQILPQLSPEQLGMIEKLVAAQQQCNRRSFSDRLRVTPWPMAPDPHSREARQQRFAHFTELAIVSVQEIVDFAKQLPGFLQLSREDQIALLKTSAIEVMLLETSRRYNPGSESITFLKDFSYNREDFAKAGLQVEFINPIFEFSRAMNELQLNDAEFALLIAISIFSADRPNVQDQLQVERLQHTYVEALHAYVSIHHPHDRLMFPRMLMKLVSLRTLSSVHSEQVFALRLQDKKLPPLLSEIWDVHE
Transcriptional activator Myb (Homo sapiens), sequence (P10242 whole entry, looked up): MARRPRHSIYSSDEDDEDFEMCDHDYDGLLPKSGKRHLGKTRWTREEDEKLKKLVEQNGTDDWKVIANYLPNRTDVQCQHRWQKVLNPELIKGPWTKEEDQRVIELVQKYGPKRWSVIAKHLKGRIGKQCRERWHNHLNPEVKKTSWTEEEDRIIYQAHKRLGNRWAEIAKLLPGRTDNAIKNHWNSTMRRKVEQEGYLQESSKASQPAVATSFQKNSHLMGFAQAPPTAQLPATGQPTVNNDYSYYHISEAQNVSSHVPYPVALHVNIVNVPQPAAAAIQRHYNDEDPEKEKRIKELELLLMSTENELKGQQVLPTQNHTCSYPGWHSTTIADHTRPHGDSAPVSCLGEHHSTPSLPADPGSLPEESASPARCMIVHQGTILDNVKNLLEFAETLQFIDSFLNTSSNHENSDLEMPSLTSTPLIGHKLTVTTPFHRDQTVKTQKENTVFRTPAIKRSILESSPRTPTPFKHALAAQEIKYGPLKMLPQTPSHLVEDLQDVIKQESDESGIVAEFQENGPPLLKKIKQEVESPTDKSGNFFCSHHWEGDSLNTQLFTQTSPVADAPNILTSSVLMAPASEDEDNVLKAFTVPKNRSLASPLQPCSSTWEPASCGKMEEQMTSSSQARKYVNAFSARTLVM
Hepatocyte nuclear factor 4-alpha (Homo sapiens), sequence (P41235 whole entry, looked up, the tested form may be a part): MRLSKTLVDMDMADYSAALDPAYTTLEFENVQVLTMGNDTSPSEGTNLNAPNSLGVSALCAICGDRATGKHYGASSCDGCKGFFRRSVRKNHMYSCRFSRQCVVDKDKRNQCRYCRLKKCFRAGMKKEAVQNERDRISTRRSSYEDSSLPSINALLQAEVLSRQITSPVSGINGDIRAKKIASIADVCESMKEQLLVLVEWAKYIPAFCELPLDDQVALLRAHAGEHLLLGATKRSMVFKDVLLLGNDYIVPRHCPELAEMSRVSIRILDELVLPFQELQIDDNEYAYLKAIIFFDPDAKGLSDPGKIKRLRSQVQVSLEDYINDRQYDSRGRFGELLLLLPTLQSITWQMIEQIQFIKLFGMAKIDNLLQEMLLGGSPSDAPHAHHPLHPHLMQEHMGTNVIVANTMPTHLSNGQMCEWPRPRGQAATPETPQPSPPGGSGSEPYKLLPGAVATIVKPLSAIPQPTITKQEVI
Nuclear respiratory factor 1 (Homo sapiens), sequence (Q16656 whole entry, looked up): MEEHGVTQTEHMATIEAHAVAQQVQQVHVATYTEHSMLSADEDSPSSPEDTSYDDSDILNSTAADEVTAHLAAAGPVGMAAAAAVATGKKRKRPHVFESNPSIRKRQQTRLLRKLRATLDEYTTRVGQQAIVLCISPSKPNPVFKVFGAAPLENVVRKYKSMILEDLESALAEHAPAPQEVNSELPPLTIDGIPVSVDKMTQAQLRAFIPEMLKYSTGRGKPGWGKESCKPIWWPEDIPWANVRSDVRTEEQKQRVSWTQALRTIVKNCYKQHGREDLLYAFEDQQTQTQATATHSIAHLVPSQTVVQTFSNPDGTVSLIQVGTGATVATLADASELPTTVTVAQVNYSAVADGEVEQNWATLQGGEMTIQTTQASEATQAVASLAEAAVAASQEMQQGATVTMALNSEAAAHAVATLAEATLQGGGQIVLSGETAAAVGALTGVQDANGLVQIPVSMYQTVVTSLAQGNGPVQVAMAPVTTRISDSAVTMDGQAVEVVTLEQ
Oxysterols receptor LXR-beta (Homo sapiens), sequence (P55055 whole entry, looked up, the tested form may be a part): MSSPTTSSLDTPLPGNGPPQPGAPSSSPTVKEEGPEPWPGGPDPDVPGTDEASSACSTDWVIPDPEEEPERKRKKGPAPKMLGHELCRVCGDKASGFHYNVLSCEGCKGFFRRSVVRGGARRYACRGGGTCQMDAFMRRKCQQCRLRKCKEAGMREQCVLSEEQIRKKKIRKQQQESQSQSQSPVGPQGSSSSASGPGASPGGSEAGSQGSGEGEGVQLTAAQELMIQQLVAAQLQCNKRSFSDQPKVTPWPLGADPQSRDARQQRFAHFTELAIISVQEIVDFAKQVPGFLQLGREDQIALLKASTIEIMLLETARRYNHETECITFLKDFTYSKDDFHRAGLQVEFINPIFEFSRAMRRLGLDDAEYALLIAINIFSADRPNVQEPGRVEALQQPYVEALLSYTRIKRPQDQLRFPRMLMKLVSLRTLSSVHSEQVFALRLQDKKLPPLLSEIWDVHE
Nuclear receptor subfamily 4 group A member 2 (Homo sapiens), sequence (P43354 whole entry, looked up): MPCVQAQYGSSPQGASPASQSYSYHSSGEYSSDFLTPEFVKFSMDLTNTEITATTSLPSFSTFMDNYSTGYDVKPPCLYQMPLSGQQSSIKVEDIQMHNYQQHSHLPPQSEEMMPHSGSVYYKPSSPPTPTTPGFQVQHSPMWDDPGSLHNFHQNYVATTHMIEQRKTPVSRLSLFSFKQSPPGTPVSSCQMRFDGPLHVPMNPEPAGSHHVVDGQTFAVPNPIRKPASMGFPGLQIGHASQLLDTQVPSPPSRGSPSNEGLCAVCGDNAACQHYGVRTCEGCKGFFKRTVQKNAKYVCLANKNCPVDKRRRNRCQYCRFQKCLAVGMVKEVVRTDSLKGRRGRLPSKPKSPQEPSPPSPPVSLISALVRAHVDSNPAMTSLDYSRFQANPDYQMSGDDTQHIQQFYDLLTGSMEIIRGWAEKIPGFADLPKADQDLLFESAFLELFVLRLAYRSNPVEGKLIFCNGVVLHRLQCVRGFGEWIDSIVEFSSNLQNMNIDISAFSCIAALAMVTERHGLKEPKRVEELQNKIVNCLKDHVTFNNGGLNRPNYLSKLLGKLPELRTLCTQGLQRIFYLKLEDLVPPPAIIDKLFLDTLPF

CC1(C)[C@H]2CC[C@]1(C)[C@H](O)C2
not listed: [12] | [13] | [14] | [15] | [16] | [17] | [18] | [19]
inactive: all other assays above

Cc1c(N(C)C)c(=O)n(-c2ccccc2)n1C
not listed: [1] | [11] | [16] | [17] | [18] | [19]
inactive: all other assays above

CO[Si](C)(OC)c1ccccc1
active: [9] 16.2 µM
inactive: [1] | [2] | [4] | [5] | [6] | [7] | [8] | [10] | [11]

O=C1CCCCCCCCCCCCCCO1
inactive: [1] | [4] | [6] | [7] | [11]
active: [9] 74.4 µM | [10] 69.4 µM | [16] 20 µM | [17] 17.9 µM | [18] 27.3 µM

O=[N+]([O-])c1cc(C(F)(F)F)ccc1Cl
active: [9] 50.9 µM
not listed: [4] | [12] | [13] | [14] | [15] | [17]
inactive: all other assays above

N#Cc1ccc(CC(=NNC(=O)Nc2ccc(OC(F)(F)F)cc2)c2cccc(C(F)(F)F)c2)cc1
not listed: [2] | [3] | [4] | [7] | [12] | [13] | [17] | [19]
inactive: all other assays above

O=S(=O)(O)c1ccc(O)c2ncccc12
not listed: [8] | [12] | [13] | [14] | [16] | [17] | [18]
inactive: all other assays above

CC(C)C[C@H]1C(=O)N2CCC[C@H]2[C@]2(O)O[C@](NC(=O)[C@@H]3C=C4c5cccc6[nH]c(Br)c(c56)C[C@H]4N(C)C3)(C(C)C)C(=O)N12
inactive: [1] | [3] | [5] | [8] | [10]
active: [4] 5.67 µM | [6] 3.24 µM | [7] 3.81 µM | [9] 3.7 µM

Cc1ccc(C(C)C)cc1O
not listed: [11] | [12] | [13] | [14] | [16] | [17] | [18]
inactive: all other assays above

CC(c1cc2ccccc2s1)N(O)C(N)=O (centres undefined)
active: [1] 100 µM
inactive: [14] | [6] | [7] | [8] | [15] | [9] | [10]

CCCCCCCCCCCCCOS(=O)(=O)O
not listed: [3] | [8] | [12] | [13] | [16] | [17] | [18] | [19]
inactive: all other assays above

CCCCOCCOCCSC#N
active: [9] 16.7 µM
not listed: [4] | [12] | [13] | [16] | [17] | [18]
inactive: all other assays above

O=C(O)CCCCC1CCSS1 (centres undefined)
inactive: [1] | [19] | [2] | [4] | [5] | [6] | [15] | [10] | [11]
active: [9] 40 µM

O=C(OCc1ccccc1)C(=O)OCc1ccccc1
not listed: [1] | [4] | [12] | [16] | [17] | [18]
inactive: all other assays above

CCCCC/C=C/C=C/C=O
active: [9] 40.6 µM | [16] 31.5 µM | [18] 29.9 µM
not listed: [1] | [14] | [17] | [19]
inactive: all other assays above

Cc1ccc(C=O)cc1
inactive: [12] | [4] | [6] | [7] | [8] | [15] | [9] | [10] | [11]

Cc1ccc(Nc2ccc(O)c3c2C(=O)c2ccccc2C3=O)cc1
active: [9] 5.13 µM
not listed: [1] | [2] | [4] | [5] | [17] | [19]
inactive: all other assays above

O=Cc1ccc(Cl)c([N+](=O)[O-])c1
active: [5] 144 µM | [6] 170 µM | [7] 160 µM | [8] 100 µM | [9] 179 µM | [11] 54.5 µM
not listed: [1] | [12] | [16] | [17] | [18]
inactive: all other assays above

[Ca+2]
not listed: [1] | [3] | [11] | [12] | [16] | [17] | [18]
inactive: all other assays above

— PubChem BioAssay (EPA / NIEHS)
